Test results taken from PubChem BioAssay.
The source made the active and inactive calls.

Legend:
[1] = A549 cell viability effects, profiling panel, calcein-AM fluorescence, 48 h, basal (AID 1162); details: higher = more signal
[2] = adipocyte viability effects, profiling panel, cell-based, 3T3-L1 adipocytes, calcein-AM fluorescence, 48 h, basal (AID 1163); details: 3T3-L1 adipocytes viability, higher = more signal
[3] = HepG2 cell viability effects, profiling panel, calcein-AM fluorescence, 48 h, basal (AID 1164); details: higher = more signal
[4] = MM1S cell viability effects, profiling panel, calcein-AM fluorescence, 48 h, basal (AID 1165); details: higher = more signal;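 note: viability of MM1S multiple myeloma cells under basal unstimulated conditions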
[5] = basal RPMI8226 viability, no added stimulus, profiling panel, cell-based, calcein-AM fluorescence, 48 h, PK04 Diversity Set (AID 1166); details: RPMI8226 myeloma viability, higher = more signal;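 note: cells grown under basal conditions without added stimulus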
[6] = basal HepG2 mitochondrial membrane potential changes, profiling panel, cell-based, JC-1 fluorescence, 24 h, 100 nL compound (AID 1167); details: higher = more signal
[7] = basal 3T3-L1 adipocyte mitochondrial potential changes, profiling panel, cell-based, JC-1 fluorescence, 3T3-L1 adipocytes, 24 h, 100 nL compound (AID 1168); details: JC-1 mitochondrial fluorescence, higher = more signal, called active from +8 up or from −8 down
[8] = basal RPMI8226 mitochondrial membrane potential changes, profiling panel, cell-based, JC-1 fluorescence, 24 h, 100 nL compound (AID 1169); details: RPMI8226 myeloma, JC-1 mitochondrial potential fluorescence, higher = more signal
[9] = basal MM1S mitochondrial membrane potential changes, profiling panel, cell-based, JC-1 fluorescence, 24 h, 100 nL compound (AID 1170); details: higher = more signal
[10] = A549 lung cancer cell viability effects, profiling panel, resazurin fluorescence, 24 h, PK04 Diversity Set (AID 1171); details: higher = more signal, called active from +8 up or from −8 down
Note: test concentration not given here.

Row | SMILES | z-score [1] | z-score [2] | z-score [3] | z-score [4] | z-score [5] | z-score [6] | z-score [7] | z-score [8] | z-score [9] | z-score [10]
1 | CCCCN1CC=CC23O[C@@H]4/C=C\CCCOC(=O)C4[C@H]2C(=O)N(C(C)CO)[C@@H]3C1=O (stereo not given in full) | -0.455 | -0.455 | -0.564 | 0.35 | 1.4 | 0.698 | 0.0147 (inactive) | -0.546 | -1.11 | -0.249 (inactive)
2 | CC1CC/C=C\[C@H]2OC34C=CCN(CCN5CCOCC5)C(=O)[C@H]3N(CCCCCO)C(=O)[C@@H]4C2C(=O)O1 (stereo not given in full) | -0.365 | 0.374 | 0.68 | 1.09 | 0.0186 | -0.461 | -0.189 (inactive) | -0.0345 | -0.107 | -0.19 (inactive)
3 | O=C1O[C@@H](c2ccccc2)[C@@H](c2ccccc2)N2[C@@H](c3ccc(O)cc3)[C@]3(C(=O)Nc4ccccc43)[C@@H](C(=O)N3CCCCCCC3)[C@H]12 | -0.871 | 0.616 | 0.404 | -0.391 | -2.29 | -1.79 | 0.145 (inactive) | -0.659 | 0.0147 | -1.09 (inactive)
4 | C=CCN1C(=O)[C@@]2(O[C@@H](CCO)[C@H]([Si](C)(C)c3ccc(OC)cc3)[C@H]2C)c2cc(N3C(=O)COc4ccccc43)ccc21 | -3.41 | -0.967 | -4.72 | -2.74 | -4.33 | -2.17 | 2.78 (inactive) | -1.01 | -2.24 | -5.02 (inactive)
5 | COC(=O)[C@@]1(Cc2ccc(F)cc2)[C@H]2c3cc(C(=O)N(C)C)n(Cc4ccccn4)c3C[C@H]2CN1C(=O)c1ccccc1 | -1.48 | 0.311 | 0.291 | 0.263 | -0.519 | -0.21 | -0.858 (inactive) | -0.715 | -1.01 | 0.45 (inactive)
6 | CN(C)CCCC[C@@H]1NC(=O)[C@H]2C[C@@H](C(=O)NCCCCCNC(=O)CS)[C@@H](c3ccc(O)cc3)N2C1=O | -0.294 | -0.478 | -0.0888 | 0.201 | -0.285 | 1.68 | -0.143 (inactive) | -0.319 | 0.543 | -0.358 (inactive)
7 | CC(C)(C)OC(=O)CC[C@@]1(C(=O)NCC(O)CO)N=C(c2ccc(OCCCO)cc2)O[C@@H]1c1ccccc1 (stereo not given in full) | -0.0139 | -1.09 | 1.92 | -0.607 | -0.0321 | 1.93 | -0.144 (inactive) | -0.0607 | -0.844 | -0.387 (inactive)
8 | COC(=O)[C@@]1(Cc2ccc(OC)cc2)[C@H]2c3cc(C(=O)N4CCCC4)n(CCN4CCOCC4)c3C[C@H]2CN1C(=O)c1ccccc1 | -1.35 | 0.077 | 0.707 | 0.847 | -1.16 | 2.52 | 0.642 (inactive) | 0.28 | -0.936 | 0.0452 (inactive)
9 | CCCCCCCCCCC(O)C1C=CC2C(=O)N(c3ccccc3)C(=O)C2N1Nc1ccc([N+](=O)[O-])cc1 (stereo not given) | -2.28 | -0.581 | -1.82 | -3.31 | -4.22 | -2.87 | 0.656 (inactive) | -1.13 | -1.66 | 0.381 (inactive)
10 | C=CCC(OC(C)=O)[C@@H]1[C@@H](N(Cc2ccc(-c3cccc(C(F)(F)F)c3)o2)C(=O)Cc2ccc(OC)cc2)c2cc(OCCCO)ccc2N1C(=O)Cc1ccc(OC)cc1 (stereo not given in full) | 1.92 | 1.38 | 0.641 | 0.018 | -1.02 | 2.08 | -0.709 (inactive) | -0.804 | -0.757 | 0.139 (inactive)
11 | COCCOC(=O)N1C(=O)[C@@]2(c3cc(C#CCCO)ccc31)[C@H](C(=O)NC[C@H](O)c1ccccc1)[C@H]1C(=O)O[C@H](c3ccccc3)[C@H](c3ccccc3)N1[C@@H]2c1ccc(OCCO)cc1 | -0.339 | 1.22 | -0.981 | -0.97 | -0.304 | -1.25 | 0.623 (inactive) | -0.8 | -0.904 | 1.21 (inactive)
12 | C[C@H]1C2[C@H](Cc3ccccc3)NC(=O)[C@]23C(=O)N[C@H](Cc2ccccc2)C(=O)N[C@H](Cc2ccccc2)C(=O)NC/C=C/CCC/C=C/C3[C@@H]2O[C@]12C (stereo not given in full) | 0.144 | 1.58 | -0.385 | -1.01 | -3.48 | 1.71 | -0.77 (inactive) | -0.469 | -1.08 | -1.5 (inactive)
13 | C[N+](C)(C)CCCC[C@@H]1NC(=O)[C@@H]2C[C@H](C(=O)NCCCCCCNC(=O)CS)[C@H](c3cccc(OCCO)c3)N2C1=O | -0.14 | -0.0406 | 1.5 | 0.954 | 0.186 | 1.53 | 0.215 (inactive) | 0.476 | -0.677 | -0.333 (inactive)
14 | C=C(CCCC)C(=O)CC[C@H](OC(=O)c1ccccc1-c1ccccc1C(=O)O)c1ccc(CO)o1 | 0.0743 | 0.418 | -0.862 | -0.0307 | 0.334 | -0.373 | -0.727 (inactive) | -0.658 | 0.063 | 1.09 (inactive)
15 | O=C(NCC(O)CO)[C@]1(CCS(=O)(=O)c2ccccc2)N=C(c2ccc(OCCCO)cc2)O[C@@H]1c1ccccc1 (stereo not given in full) | -0.206 | -0.13 | -0.635 | -0.37 | -0.33 | 0.22 | -1.3 (inactive) | -0.213 | -0.824 | 0.562 (inactive)
16 | COCCOC(=O)N1C(=O)[C@@]2(c3cc(C#Cc4ccc(OC)cc4)ccc31)[C@H](c1ccc(OCCO)cc1)N1[C@H](c3ccccc3)[C@H](c3ccccc3)OC(=O)[C@H]1[C@@H]2C(=O)N1CCc2cc(OC)c(OC)cc2C1 | 0.618 | 0.979 | 0.156 | 0.427 | 0.959 | -0.343 | 2.92 (inactive) | -0.322 | -1.24 | 0.216 (inactive)

Row | SMILES | z-score [1] | z-score [2] | z-score [3] | z-score [4] | z-score [5] | z-score [6] | z-score [7] | z-score [8] | z-score [9] | z-score [10]
17 | O=C1C2C=CC(C(O)c3ccccn3)N(Nc3ccccc3F)C2C(=O)N1c1ccccc1 (stereo not given) | -0.922 | -1.12 | 1.04 | -0.211 | -0.217 | -0.793 | 0.608 (inactive) | -0.196 | -0.541 | -0.52 (inactive)
18 | CN1C(=O)C2C=CC(C(O)C=Cc3ccc([N+](=O)[O-])cc3)N(N3CCCCC3)C2C1=O (stereo not given) | -1.1 | -1.15 | -0.382 | -0.351 | 0.107 | -1.77 | -1.31 (inactive) | -0.834 | -0.4 | -0.244 (inactive)
19 | C=C(C(=O)CC[C@@H](OC(=O)c1cccnc1)c1ccc(OCCO)cc1)C(C)C | -1.9 | -1.63 | -3.17 | -3.39 | -1.9 | -0.959 | -0.0274 (inactive) | -0.304 | -1.41 | -1.34 (inactive)
20 | O=C1NC(=O)C2C1C=CC(C(O)c1cccs1)N2Nc1ccccn1 (stereo not given) | 1.74 | -0.508 | 0.714 | 0.119 | 1.13 | 0.674 | 0.112 (inactive) | 0.268 | 0.0729 | -1.06 (inactive)
21 | O=C(NCC(O)CO)[C@@]1(Cc2ccccc2)COC(c2ccc(OCCCO)cc2)=N1 (stereo not given in full) | -0.0736 | -0.183 | -0.283 | -0.467 | -0.164 | -0.201 | -0.817 (inactive) | -0.805 | -0.89 | -0.0991 (inactive)
22 | O=C1O[C@H](c2ccccc2)[C@H](c2ccccc2)N2[C@H]1[C@@H](C(=O)N1CCCCCCC1)[C@]1(C(=O)Nc3ccc(C#CC4=CCCCC4)cc31)[C@H]2c1ccc(O)cc1 | -0.674 | 1.01 | -0.0827 | -0.181 | -0.773 | -1.28 | 0.634 (inactive) | -0.179 | -1.28 | 0.327 (inactive)
23 | COc1ccc(CCNC(=O)[C@@]2(C)c3ccccc3C(=O)N(Cc3ccccc3)[C@H]2c2ccc(CO)cc2)cc1 | -0.973 | 0.456 | -0.833 | -0.886 | -2.55 | 1.05 | -0.965 (inactive) | -0.0556 | -0.986 | 2.17 (inactive)
24 | CC(c1ccccc1)C(O)C1C=CC2C(=O)N(c3ccccc3)C(=O)C2N1Nc1ccccc1F (stereo not given) | -0.221 | -0.146 | -0.77 | 0.214 | -0.975 | -1.13 | -0.994 (inactive) | 0.387 | -0.289 | 0.959 (inactive)
25 | COC(=O)[C@@]1(Cc2ccc(F)cc2)[C@H]2c3cc(C(=O)N4CCCC4)n(CCc4ccc(OC)c(Br)c4)c3C[C@H]2CN1C(=O)c1ccccc1 | -1.58 | -0.483 | -2.5 | -1.66 | -4.69 | 0.275 | -0.317 (inactive) | -0.626 | -2.09 | -2.3 (inactive)
26 | CC(C)OC(=O)C1=CCC(c2cccc(Cl)c2)O1 (stereo not given) | -1.14 | 0.102 | -0.582 | -1.57 | -1.58 | -0.231 | -0.076 (inactive) | 0.923 | -1.99 | 1.09 (inactive)
27 | C=CCOC(=O)[C@H]1[C@@H]2C(=O)O[C@@H](c3ccccc3)[C@@H](c3ccccc3)N2[C@@H](c2ccc(OCCOC(=O)[C@@H]3C[C@@H]4C(=O)NCC(=O)N4[C@@H]3c3ccc(O)cc3)cc2)[C@]12C(=O)Nc1ccc(I)cc12 | -0.566 | -0.907 | -0.368 | -0.0033 | 0.169 | -1.55 | 0.459 (inactive) | -0.688 | -1.1 | -0.148 (inactive)
28 | COC(=O)C(CC#Cc1ccc2c(c1)[C@]1(C(=O)N2)[C@H](C(=O)N2CCCCCCC2)[C@H]2C(=O)O[C@H](c3ccccc3)[C@H](c3ccccc3)N2[C@@H]1c1ccccc1OCCO)C(=O)OC | -0.65 | 0.091 | 0.491 | -0.216 | -0.421 | 0.0896 | 1.09 (inactive) | -0.835 | -1.33 | 0.901 (inactive)
29 | C=CC[C@]1(C(=O)O)N=C(c2ccc(OCCCO)cc2)O[C@H]1c1ccccc1CN=[N+]=[N-] | 1.32 | -1.06 | 0.243 | 0.869 | 0.293 | -0.131 | 0.0284 (inactive) | -0.57 | -0.587 | -0.506 (inactive)
30 | O=C1C2C=CC(C(O)c3ccc(Br)cc3)N(n3cnnc3)C2C(=O)N1Cc1ccccc1 (stereo not given) | -1.71 | -1 | -3.58 | -0.496 | -3.99 | -0.422 | 0.633 (inactive) | -0.212 | 0.00374 | 0.0637 (inactive)
31 | O=C(NCC(O)CO)[C@@]1(Cc2ccccc2)N=C(c2ccc(OCCCO)cc2)O[C@H]1c1ccccc1 (stereo not given in full) | -0.125 | 1.2 | -0.266 | -1.93 | -0.0748 | 0.4 | 0.366 (inactive) | -0.392 | -0.223 | 0.564 (inactive)
